mHTT CaM bind: disrupts binding of mutant huntingtin to calmodulin. P42858. AlphaScreen His-mHTT/GST-CaM binding, luminescence. inhibition, % at 15 µM. 3.6% of 190,000 active. AID 1671202;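 note: 0% = both proteins with DMSO and 100% = one protein alone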
Target sequence (P42858 whole entry, looked up, stated change not applied): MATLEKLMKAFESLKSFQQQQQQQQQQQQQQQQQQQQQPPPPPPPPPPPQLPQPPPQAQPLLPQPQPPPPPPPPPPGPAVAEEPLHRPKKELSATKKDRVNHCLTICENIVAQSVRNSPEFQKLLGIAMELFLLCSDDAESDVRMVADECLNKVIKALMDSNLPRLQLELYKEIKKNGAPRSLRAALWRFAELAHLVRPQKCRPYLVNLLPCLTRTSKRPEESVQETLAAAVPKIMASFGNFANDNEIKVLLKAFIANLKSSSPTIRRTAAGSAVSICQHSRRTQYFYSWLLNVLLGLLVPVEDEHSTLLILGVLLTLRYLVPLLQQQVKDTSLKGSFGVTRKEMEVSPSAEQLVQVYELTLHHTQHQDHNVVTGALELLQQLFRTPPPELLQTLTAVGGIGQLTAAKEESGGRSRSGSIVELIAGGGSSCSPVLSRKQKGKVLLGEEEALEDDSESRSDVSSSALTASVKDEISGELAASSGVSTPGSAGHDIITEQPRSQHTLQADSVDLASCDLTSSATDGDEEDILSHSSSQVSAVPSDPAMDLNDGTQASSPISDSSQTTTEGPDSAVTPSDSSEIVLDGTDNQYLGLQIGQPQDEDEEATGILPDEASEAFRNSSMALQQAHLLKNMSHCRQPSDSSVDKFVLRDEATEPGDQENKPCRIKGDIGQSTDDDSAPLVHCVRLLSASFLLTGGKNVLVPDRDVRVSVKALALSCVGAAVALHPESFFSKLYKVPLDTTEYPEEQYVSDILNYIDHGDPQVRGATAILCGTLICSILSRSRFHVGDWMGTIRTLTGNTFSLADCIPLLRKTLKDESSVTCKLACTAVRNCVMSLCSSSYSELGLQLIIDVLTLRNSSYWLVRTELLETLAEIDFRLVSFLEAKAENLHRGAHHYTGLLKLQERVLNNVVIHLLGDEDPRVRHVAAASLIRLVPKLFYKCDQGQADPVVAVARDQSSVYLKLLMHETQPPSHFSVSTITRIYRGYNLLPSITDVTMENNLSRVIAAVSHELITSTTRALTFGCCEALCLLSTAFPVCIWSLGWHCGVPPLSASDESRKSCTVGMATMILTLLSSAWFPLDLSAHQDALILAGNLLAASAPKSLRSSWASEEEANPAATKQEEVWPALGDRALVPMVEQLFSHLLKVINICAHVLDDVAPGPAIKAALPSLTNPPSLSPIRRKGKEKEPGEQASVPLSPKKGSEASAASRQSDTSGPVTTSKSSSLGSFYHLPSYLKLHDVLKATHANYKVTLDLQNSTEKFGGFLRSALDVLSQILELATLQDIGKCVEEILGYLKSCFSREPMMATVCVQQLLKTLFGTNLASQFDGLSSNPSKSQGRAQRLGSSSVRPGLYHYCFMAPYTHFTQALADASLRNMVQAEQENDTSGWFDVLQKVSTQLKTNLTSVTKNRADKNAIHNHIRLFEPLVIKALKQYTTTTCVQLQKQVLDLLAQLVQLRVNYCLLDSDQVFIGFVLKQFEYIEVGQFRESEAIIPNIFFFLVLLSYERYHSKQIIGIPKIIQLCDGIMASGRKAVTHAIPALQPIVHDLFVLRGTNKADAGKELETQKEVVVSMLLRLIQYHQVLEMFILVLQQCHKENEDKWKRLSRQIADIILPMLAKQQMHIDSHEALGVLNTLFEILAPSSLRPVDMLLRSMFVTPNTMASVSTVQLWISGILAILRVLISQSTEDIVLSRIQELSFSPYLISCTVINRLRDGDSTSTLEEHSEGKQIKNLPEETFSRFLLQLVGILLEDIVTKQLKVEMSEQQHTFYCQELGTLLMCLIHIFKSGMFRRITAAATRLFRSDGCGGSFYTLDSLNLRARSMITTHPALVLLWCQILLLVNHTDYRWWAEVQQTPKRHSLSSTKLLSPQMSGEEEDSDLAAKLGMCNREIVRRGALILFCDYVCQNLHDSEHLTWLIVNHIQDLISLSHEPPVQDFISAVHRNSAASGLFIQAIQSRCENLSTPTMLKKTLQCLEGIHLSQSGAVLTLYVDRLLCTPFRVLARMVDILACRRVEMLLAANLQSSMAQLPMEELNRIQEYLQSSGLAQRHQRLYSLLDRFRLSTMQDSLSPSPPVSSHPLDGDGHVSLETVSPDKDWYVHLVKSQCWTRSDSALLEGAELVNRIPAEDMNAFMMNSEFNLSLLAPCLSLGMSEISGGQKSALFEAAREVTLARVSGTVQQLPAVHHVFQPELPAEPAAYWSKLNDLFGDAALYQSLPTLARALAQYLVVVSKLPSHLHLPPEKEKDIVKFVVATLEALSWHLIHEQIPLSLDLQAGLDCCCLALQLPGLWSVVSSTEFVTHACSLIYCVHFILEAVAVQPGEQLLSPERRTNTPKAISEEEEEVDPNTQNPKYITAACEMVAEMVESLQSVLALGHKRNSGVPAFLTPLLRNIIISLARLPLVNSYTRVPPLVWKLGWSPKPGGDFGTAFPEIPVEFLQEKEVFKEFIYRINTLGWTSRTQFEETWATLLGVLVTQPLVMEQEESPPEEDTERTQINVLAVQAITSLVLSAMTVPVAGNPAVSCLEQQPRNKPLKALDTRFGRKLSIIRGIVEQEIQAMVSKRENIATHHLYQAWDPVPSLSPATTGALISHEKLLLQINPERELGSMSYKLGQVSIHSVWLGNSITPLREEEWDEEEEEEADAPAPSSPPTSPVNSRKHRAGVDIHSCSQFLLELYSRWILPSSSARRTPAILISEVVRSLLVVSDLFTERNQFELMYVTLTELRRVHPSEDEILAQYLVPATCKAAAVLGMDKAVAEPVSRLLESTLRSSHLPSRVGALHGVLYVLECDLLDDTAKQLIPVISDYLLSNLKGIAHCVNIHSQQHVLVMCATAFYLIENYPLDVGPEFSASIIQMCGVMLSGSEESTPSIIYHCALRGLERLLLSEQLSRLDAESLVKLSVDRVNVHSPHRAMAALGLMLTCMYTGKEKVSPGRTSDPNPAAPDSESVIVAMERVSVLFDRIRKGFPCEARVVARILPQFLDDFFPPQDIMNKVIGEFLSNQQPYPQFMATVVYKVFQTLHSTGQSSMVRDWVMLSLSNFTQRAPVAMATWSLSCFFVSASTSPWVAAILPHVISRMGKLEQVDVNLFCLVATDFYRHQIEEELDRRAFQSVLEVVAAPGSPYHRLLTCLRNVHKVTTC
Pf apPOL block: Pf-apPOL DNA polymerase inhibition | AID 1794808 | Recombinant Pf-apPOL, molecular beacon fluorescence, 1.5 h | inhibition, % at 10 µM | 0.25% of 210,000 active
The depositor's hits bear a star; ! = not active in a repeat. A selection: hits, their analogues and other compounds. The true share with any hit is near 3.6%. Cut-off read from the data, not from the text of the source: active = inhibition above about 50%; inactive = the rest.

Results for Cc1ccc(-c2n[nH]c(=O)c3ccccc23)cc1S(=O)(=O)NC(C)c1ccccc1 (stereo not given) ?
mHTT CaM bind: 14; Pf apPOL block: -7

Results for CCOc1ccc(-n2nnnc2CNS(=O)(=O)c2cccc(C(F)(F)F)c2)cc1 ?
mHTT CaM bind: -10; Pf apPOL block: -8

What do the screens show for `O=C(Cc1csc(SCC(=O)c2cccs2)n1)NCCc1c[nH]c2ccccc12`?
mHTT CaM bind: 30; Pf apPOL block: -8

What do the screens show for `O=C(c1ccc(F)cc1)N1CCCC(c2ccnc(Nc3ccccc3)n2)C1` (stereo not given)?
mHTT CaM bind: 28; Pf apPOL block: -1

Results for COc1cccc(N2C(=O)CC(N(C)Cc3ccccc3)C2=O)c1 (stereo not given) ?
mHTT CaM bind: -15; Pf apPOL block: 6

How did O=C(NCCc1csc(-c2ccccc2)n1)C1CSCN1C(=O)c1cccc(F)c1 (stereo not given) do in these assays?
mHTT CaM bind: 3; Pf apPOL block: -3

Results for CCn1c(C2CCN(S(=O)(=O)Cc3ccc(F)cc3Cl)C2)nc2ccncc21 (stereo not given) ?
mHTT CaM bind: 9; Pf apPOL block: -2

What do the screens show for `COc1cc(OC)c(C(c2c(O)cc(C)[nH]c2=O)c2c(O)cc(C)[nH]c2=O)cc1OC`?
mHTT CaM bind: 0; Pf apPOL block: -1

Results for O=C(c1ccc(F)cc1)N1CCC(CCNS(=O)(=O)c2cccc3cccnc23)CC1 ?
mHTT CaM bind: 45; Pf apPOL block: -4

How did O=C1C2=C(Nc3ccccc3SC2c2ccc(Br)cc2)c2ccccc21 (stereo not given) do in these assays?
mHTT CaM bind: 70*

What do the screens show for `CC(=O)C1=C(C)NC(SCC(=O)c2ccccc2)=C(C#N)C1c1ccc(Cl)cc1` (stereo not given)?
mHTT CaM bind: -22; Pf apPOL block: 5

How did Cc1ccc(-c2csc(N3N=C(c4ccc([N+](=O)[O-])cc4)CC3=O)n2)cc1 do in these assays?
mHTT CaM bind: 53*; Pf apPOL block: 0

How did Oc1ccc(Cl)cc1Sc1cc(Cl)ccc1O do in these assays?
mHTT CaM bind: 98*

What do the screens show for `CS(=O)(=O)N(Cc1ccccc1)c1ccc(C(=O)Nc2ccc(F)cc2)cc1`?
mHTT CaM bind: 7; Pf apPOL block: 0

How did Cc1cc(O)cc2c1C(=O)C(=Cc1ccccc1)O2 do in these assays?
mHTT CaM bind: 0; Pf apPOL block: -12

Results for Cc1cccc(C#N)c1N=C1CCCN1Cc1ccccc1 ?
mHTT CaM bind: -21; Pf apPOL block: -3

How did CCOc1ccc2nc(SC=CC(=O)c3ccc(Cl)cc3)sc2c1 do in these assays?
Pf apPOL block: -7

What do the screens show for `CC(C)C(=O)N(C)CC(=O)N1N=C(c2cccn2C)CC1c1ccc(Cl)cc1` (stereo not given)?
mHTT CaM bind: 78*; Pf apPOL block: -7

What do the screens show for `Cc1ccc(Cl)cc1NC(=O)Nc1ccc2c(c1)CCN2S(C)(=O)=O`?
mHTT CaM bind: 9; Pf apPOL block: -4

How did CCCN1CCN(C2CCN(C(=O)c3cc(OC)cc(OC)c3)CC2)C1=O do in these assays?
mHTT CaM bind: 13; Pf apPOL block: -4

How did Cc1ccc(OCC(O)CN2CCN(c3ccc(F)cc3)CC2)cc1C (stereo not given) do in these assays?
mHTT CaM bind: 36; Pf apPOL block: -4

What do the screens show for `O=C1CCC[C@@H]2C[C@@]3(C[C@@H]4CCN1[C@H]24)Nc1cc(Cl)ccc1NC3=NCc1ccccc1`?
mHTT CaM bind: 62*; Pf apPOL block: -3

What do the screens show for `c1ccc2c3c([nH]c2c1)-c1nonc1CC3`?
mHTT CaM bind: 0; Pf apPOL block: 93*!

Results for O=C1C(=O)N(CCCCN2C(=O)C(=O)c3ccccc32)c2ccccc21 ?
mHTT CaM bind: 7; Pf apPOL block: 2

What do the screens show for `CCc1cc(C2CCCN2C(=O)Nc2cccc(Cl)c2)on1` (stereo not given)?
mHTT CaM bind: -4; Pf apPOL block: -2

How did N#CCC[C@H]1CC[C@]2(CCCN(Cc3ccccc3)C2)O1 do in these assays?
mHTT CaM bind: -5; Pf apPOL block: -4

Results for O=C(c1cc(F)ccc1F)N1CCC(n2nc(-c3ccsc3)ccc2=O)CC1 ?
mHTT CaM bind: 98*; Pf apPOL block: 0

What do the screens show for `O=C(O)c1cc2c3c(c1)C1C=CCC1C(c1ccccc1)N3CC1CC=CC21` (stereo not given)?
mHTT CaM bind: 94*; Pf apPOL block: 3

Results for CC(C)(C)c1ccc(NC(=O)CSCC(=O)NN)cc1 ?
Pf apPOL block: 5

Results for CSc1ccc(C=Nc2c(-c3ccco3)nc3ccccn23)cc1 ?
mHTT CaM bind: 80*; Pf apPOL block: -9

What do the screens show for `CC1CCN(c2ncc3c(n2)CCN(Cc2ccc(Br)cc2)C3)CC1`?
mHTT CaM bind: 54*; Pf apPOL block: -7

How did NS(=O)(=O)c1ccc(NC(NC(=O)c2cccs2)C(=O)c2ccccc2)cc1 (stereo not given) do in these assays?
mHTT CaM bind: 11; Pf apPOL block: 8

How did O=c1[nH]c(-c2ccc3c(c2)OCO3)cn1-c1ccccc1 do in these assays?
mHTT CaM bind: 7; Pf apPOL block: 0

What do the screens show for `Cc1cccc(NCC(O)Cn2c(C)c(C)c3ccccc32)c1` (stereo not given)?
mHTT CaM bind: 91*; Pf apPOL block: 4

What do the screens show for `Clc1cc(Cl)c(NN=Cc2ccc(-c3cccs3)s2)c(Cl)c1`?
Pf apPOL block: 6

What do the screens show for `N#C/C(=C\c1cccc([N+](=O)[O-])c1)c1nn(-c2ccccc2)c(N)c1C#N`?
mHTT CaM bind: 17; Pf apPOL block: -2

How did COC(=O)C12CC3CC(CC(NC(=O)c4ccc(=O)oc4)(C3)C1)C2 do in these assays?
mHTT CaM bind: 14; Pf apPOL block: 66*

What do the screens show for `COc1cccc(-c2noc(C3CCCN3C(=O)Nc3ccc(F)c(Cl)c3)n2)c1` (stereo not given)?
mHTT CaM bind: 58*; Pf apPOL block: -1

What do the screens show for `Cc1cc(C)c2c(c1)[nH]c1nnc(SCC(=O)N3CCN(c4ccccc4)CC3)nc12`?
mHTT CaM bind: 74*; Pf apPOL block: 1

What do the screens show for `Cc1ccc(C)n1-c1ccc(C(=O)ON2C(=O)CCC2=O)cc1`?
Pf apPOL block: 82*

How did COc1ccc(-n2nc3ccc(NC(=O)c4ccc([N+](=O)[O-])c(C)c4)cc3n2)cc1 do in these assays?
mHTT CaM bind: 13; Pf apPOL block: -1

What do the screens show for `COc1ccc(Br)cc1C(=O)Nc1ccccc1N1CCOCC1`?
mHTT CaM bind: -9; Pf apPOL block: 1

Results for Cc1c(C=O)c2ccccc2n1CC(=O)NC1CCCCCC1 ?
mHTT CaM bind: 0; Pf apPOL block: -2

What do the screens show for `CC1(C)C(C=C(Cl)Cl)C1C(=O)Nc1sc2c(c1C#N)CCCC2` (stereo not given)?
mHTT CaM bind: -2; Pf apPOL block: 92*

How did O=C(CSc1nc2ccsc2c(=O)n1Cc1ccccn1)Nc1ccc(F)cc1 do in these assays?
mHTT CaM bind: 22; Pf apPOL block: -5

Results for Cc1ccc(CNC(=O)COc2ccccc2C)cc1 ?
mHTT CaM bind: -9; Pf apPOL block: -6

Assay outcomes deposited in PubChem by University of Kansas High Throughput Screening Laboratory.
